Sampled rows, rich in hits. Any-hit rate of the full collection: about 28%.
Mac1 fbg inh: inhibitors of CD11b/CD18 adhesion to fibrinogen, primary screen, K562 cells, luminescence; Integrin beta-2 (Homo sapiens) + Integrin alpha-M (Homo sapiens), P05107+P11215; ATPlite luminescence; Mn2+ added to activate the integrin; inhibition, % at 10 µM; hit rate 0.54% among 93,000; AID 1497, 2009;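 active = primary inhibition of 50% or more at 10 µM, then 40% or more on retest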
CYP2C9 inhib: blockers of cytochrome P450 2C9 activity – biochemical, luminescence, ADME assay, primary screen | inhibition, % at 5 µM | hit rate 20% among 96,000 | CYP2C9 Supersomes, luciferin-H conversion | P11712 | AID 777, 2007;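 active = blocking of liver enzyme CYP2C9 beyond about 50% at 5 µM, limit read from the data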
Target sequence (P11712 whole entry, looked up): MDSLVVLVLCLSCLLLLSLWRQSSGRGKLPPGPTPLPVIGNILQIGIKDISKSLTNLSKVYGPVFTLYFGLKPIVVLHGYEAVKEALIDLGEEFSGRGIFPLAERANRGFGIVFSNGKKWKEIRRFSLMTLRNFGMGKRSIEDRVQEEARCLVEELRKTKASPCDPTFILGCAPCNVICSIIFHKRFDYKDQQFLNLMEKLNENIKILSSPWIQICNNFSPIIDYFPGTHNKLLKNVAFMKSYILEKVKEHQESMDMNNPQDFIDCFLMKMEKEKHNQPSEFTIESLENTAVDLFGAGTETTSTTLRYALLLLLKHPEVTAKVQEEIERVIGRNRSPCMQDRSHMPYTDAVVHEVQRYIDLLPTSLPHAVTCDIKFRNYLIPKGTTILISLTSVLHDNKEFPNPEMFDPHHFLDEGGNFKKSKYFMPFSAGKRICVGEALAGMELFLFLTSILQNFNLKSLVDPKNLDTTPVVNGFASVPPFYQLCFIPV
CYP2C9 act: human CYP2C9 activators, primary screen, biochemical, luminescence. hit rate 1.4% among 96,000. AID 1024, 2008. Cytochrome P450 2C9 (Homo sapiens), P11712. recombinant CYP2C9, luciferin-H conversion; hits give high values; factor 1 = untreated enzyme, 0 = blocked. activation factor at 5 µM;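 active = activation factor of 2 or more for CYP2C9 at a 5 µM dose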;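 also: 0 = sulfaphenazole-blocked wells and 1 = vehicle-only wells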
CD11b adhes enh: enhancers of CD11b/CD18 adhesion to fibrinogen, primary screen, K562 cells, luminescence. Integrin beta-2 (Homo sapiens) + Integrin alpha-M (Homo sapiens), P05107+P11215. ATPlite luminescence. activation, % at 10 µM. hit rate 0.07% among 93,000;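 active = 10 µM primary screen giving 50% or more activity, confirmed by 40% or more on retest at that dose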
CYP2C19 inh: blockers of cytochrome P450 2C19 activity – biochemical, luminescence, ADME assay, primary screen; P33261; CYP2C19 Supersomes, luciferin-H EGE luminescence, 30 min; inhibition, % at 5 µM; hit rate 21% among 96,000; AID 778, 2007;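 active = CYP2C19 inhibition above a set limit at 5 µM in the primary screen, cut at about 50% in these data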;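 also: plate controls were negative control wells for no effect and 2.5 mM tranylcypromine positive control for full effect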
CYP2C19 act: human CYP2C19 activators, primary screen, biochemical, luminescence. Cytochrome P450 2C19 (Homo sapiens), P33261. recombinant CYP2C19, luciferin-H EGE luminescence; hits give high values; 0 = fully inhibited enzyme, 1 = untreated enzyme. activation factor at 5 µM. 96,000 tested, under 10 active. AID 1025, 2008;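 active = activation factor of at least 2 at 5 µM in the primary screen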;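 also: 0 = wells with 2.5 mM tranylcypromine and 1 = vehicle-only wells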
Starred values were filed as active, the others as inactive.

How did CC(C)NC(=O)c1onc(CSc2ccccc2F)c1C(=O)O do in these assays?
CYP2C9 inhib: 38; CYP2C9 act: 0.6; CYP2C19 inh: 10; CYP2C19 act: 0.9

How did Cc1ccc(S(=O)(=O)c2c(N)n(/N=C/c3ccco3)c3nc4ccccc4nc23)cc1 do in these assays?
Mac1 fbg inh: 8; CYP2C9 inhib: 84*; CYP2C9 act: 0.2; CD11b adhes enh: 2; CYP2C19 inh: 68*; CYP2C19 act: 0.3

Results for O=C(CSc1nnc(Nc2ccccc2)s1)NCc1cccs1 ?
Mac1 fbg inh: -16; CD11b adhes enh: 1

Results for Clc1cccc(CN2CCCCCCC2)c1Cl ?
Mac1 fbg inh: 4; CD11b adhes enh: 1

How did O=C(O)C1C2C=CC(C2)C1C(=O)NCCc1ccncc1 (stereo unspecified) do in these assays?
Mac1 fbg inh: 1; CYP2C9 inhib: 23; CYP2C9 act: 0.8; CD11b adhes enh: -2; CYP2C19 inh: 78*; CYP2C19 act: 0.2

How did CC1CN(C(=O)CSc2nc(-c3ccccc3)cs2)CC(C)O1 (stereo unspecified) do in these assays?
Mac1 fbg inh: -10; CYP2C9 inhib: 8; CYP2C9 act: 0.9; CD11b adhes enh: -7; CYP2C19 inh: 93*; CYP2C19 act: 0.1

What do the screens show for `COc1ccc(NC(=O)NCCCN2CCN(c3cc(C)ccc3C)CC2)cc1`?
Mac1 fbg inh: -4; CYP2C9 inhib: 21; CYP2C9 act: 0.8; CD11b adhes enh: 2; CYP2C19 inh: 22; CYP2C19 act: 0.8

How did CN(C)CCCOC(=O)CCc1ccccc1 do in these assays?
Mac1 fbg inh: -13; CYP2C9 inhib: 2; CYP2C9 act: 1; CD11b adhes enh: 2; CYP2C19 inh: 8; CYP2C19 act: 0.9

What do the screens show for `O=C(C1CCCO1)N1CCC(O)(c2ccccc2)CC1` (stereo unspecified)?
Mac1 fbg inh: 0; CYP2C9 inhib: -1; CYP2C9 act: 1; CD11b adhes enh: -2; CYP2C19 inh: 19; CYP2C19 act: 0.8

What do the screens show for `O=C1c2cnccc2CN1Cc1ccccc1`?
Mac1 fbg inh: -2; CYP2C9 inhib: -10; CYP2C9 act: 1.1; CD11b adhes enh: 2; CYP2C19 inh: -4; CYP2C19 act: 1

What do the screens show for `CCc1nnc(NC(=O)C2CCCN2S(=O)(=O)c2ccc(F)cc2)s1` (stereo unspecified)?
Mac1 fbg inh: -6; CYP2C9 inhib: 86*; CYP2C9 act: 0.1; CD11b adhes enh: -2; CYP2C19 inh: 76*; CYP2C19 act: 0.2

How did CS(=O)(=O)Nc1ccc(C(=O)NCc2ccco2)cc1 do in these assays?
Mac1 fbg inh: 0; CYP2C9 inhib: 4; CYP2C9 act: 1; CD11b adhes enh: -2; CYP2C19 inh: -15; CYP2C19 act: 1.1

What do the screens show for `O=C(CN1CCN(S(=O)(=O)c2ccccc2)CC1)Nc1ccccc1C(=O)c1ccccc1`?
Mac1 fbg inh: 24; CD11b adhes enh: -4

What do the screens show for `CCc1ccc2[nH]c(=O)c(CN(Cc3ccccc3OC)Cc3nnnn3Cc3ccco3)cc2c1`?
CYP2C9 inhib: 96*; CYP2C9 act: 0; CYP2C19 inh: 58*; CYP2C19 act: 0.4

What do the screens show for `Cc1c(NC(=O)CC(=O)Nc2c(C)n(C)n(-c3ccccc3)c2=O)c(=O)n(-c2ccccc2)n1C`?
Mac1 fbg inh: -4; CYP2C9 inhib: 5; CYP2C9 act: 1; CD11b adhes enh: 0; CYP2C19 inh: 28; CYP2C19 act: 0.7

How did COc1ccnc(N=CNOCc2cccc(Cl)c2Cl)c1C#N do in these assays?
Mac1 fbg inh: -37; CYP2C9 inhib: 8; CYP2C9 act: 0.9; CD11b adhes enh: 0; CYP2C19 inh: 58*; CYP2C19 act: 0.4

Results for CCOc1ccc(NC(=O)c2cc3c(=O)n(C)c4ccccc4c3n2C)cc1 ?
Mac1 fbg inh: -1; CYP2C9 inhib: 84*; CYP2C9 act: 0.2; CD11b adhes enh: 4; CYP2C19 inh: 32; CYP2C19 act: 0.7

Results for CCOc1ccc(S(=O)(=O)N/N=C2/CC(c3ccccc3)Oc3ccccc32)cc1 (stereo unspecified) ?
Mac1 fbg inh: 28; CYP2C9 inhib: 88*; CYP2C9 act: 0.1; CD11b adhes enh: -2; CYP2C19 inh: 56*; CYP2C19 act: 0.4

High-throughput results: PubChem BioAssay, Sanford-Burnham Center for Chemical Genomics
